Screening results from PubChem BioAssay.
TRPM1 prom inh – MITF TRPM1 promoter inhibition in SK-MEL-5 cells. SK-MEL-5 TRPM1 promoter luciferase, 24 h. inhibition, % at 12.5 µM. actives 0.83% (n = 330,000);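 active means mean inhibition across replicates of 60% or more, whatever share of single replicates reaches that level; inconclusive means some that reach 60%, reason not given; inactive means mean inhibition across replicates below 60%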
EBV LMP1 NFkB – reduces LMP1-driven NF-kappaB luciferase signal. LMP1-induced NF-kappaB luciferase reporter cells, luminescence. inhibition, % at 12.5 µM. actives 0.69% (n = 350,000). AID 504558; in the data active means inhibition above about 41%; inconclusive means no clear call, values can overlap the other calls
PAX8 reporter – inhibitors of PAX8 transcriptional activity in RMG-I cells. actives 1.2% (n = 360,000). inhibition, % at 12.6 µM. AID 652154. RMG-I TPO-luciferase reporter, SteadyGlo, 24 h;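 active means mean replicate inhibition at least 60% with every replicate also reaching 60%; inconclusive means only one of the two criteria is met; inactive means mean below 60% and not all replicates reaching 60%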;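 further: luciferase light reporting Pax8 driven TPO promoter activity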
HIF-2a inh – inhibitors of HIF-2a | 786-0 RCC cells HIF-2a reporter, luciferase luminescence, overnight | inhibition, % at 18.8 µM | actives 0.72% (n = 360,000);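 active means inhibition of the luminescence signal of 40% or more relative to plate controls, in a single-dose primary screen at 18.75 µM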
Peg3 promoter – inhibitors of Peg3 promoter; actives 1.7% (n = 360,000); inhibition, % at 20 µM; HeLa PEG-Prom luciferase reporter, luminescence, overnight;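 active means inhibition of at least 50% at 20 µM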
Shn3 3UTR inh – reduces Shn3 3'UTR luciferase signal in osteoblasts; Clone20 osteoblast Shn3 3'UTR firefly luciferase, 24 h; inhibition, % at 12.5 µM; actives 0.52% (n = 360,000); AID 588674;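 active means mean inhibition of at least 75% with every replicate also reaching 75%; inconclusive means mean inhibition at least 75% but some replicate below; inactive means mean inhibition below 75%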
Each line names hits and unclear results; the compound was inactive in the other large screens. This is a sample that favours compounds with a hit; in the whole collection about 2.8% have one here.

COc1ccc(-c2oc3ccccc3c(=O)c2OCC(=O)O)cc1	none
COc1ccc(NC(=O)N[C@H]2CC[C@@H](CCn3cc(C4(O)CCCC4)nn3)O[C@H]2CO)cc1	none (no result: TRPM1 prom inh, EBV LMP1 NFkB, HIF-2a inh, Peg3 promoter, Shn3 3UTR inh)
c1ccc(-c2c[n+]3c(n2-c2ccccc2)CCC3)cc1	none
COc1ccc(F)cc1-c1cc(NC=O)c2ncc(-c3cc(OC)c(OC)c(OC)c3)n2c1	PAX8 reporter 90.1 (no result: TRPM1 prom inh, EBV LMP1 NFkB)
COc1ccc([Si](C)(C)[C@@H]2[C@@H](CCO)O[C@]3(C(=O)N(C)c4ccccc43)[C@H]2C)cc1	PAX8 reporter 80.6 (no result: TRPM1 prom inh, EBV LMP1 NFkB, HIF-2a inh, Peg3 promoter, Shn3 3UTR inh)
O=C(Nc1ccncc1)Nc1cccc(Cl)c1	none
C(C#CCCCCCCCCC[n+]1ccccc1)#CCCCCCCCCC[n+]1ccccc1	TRPM1 prom inh 100.7, Peg3 promoter 104.7, Shn3 3UTR inh inconclusive (no result: PAX8 reporter)
COc1cccc(NC(=O)N2CCN(c3nc(-c4cccc(OC)c4)cs3)CC2)c1	Peg3 promoter 51
COC(=O)c1cc(C(=O)OC)n(Cc2ccc(F)cc2)c1C	none
COc1ccccc1C(=O)Nc1ccc2c(c1)C(=O)N(C)C[C@@H](OC)[C@@H](C)CN[C@H](C)CO2	none (no result: TRPM1 prom inh, EBV LMP1 NFkB, HIF-2a inh, Peg3 promoter, Shn3 3UTR inh)
CN1C(=O)c2cc(NC(=O)c3ccccc3F)ccc2OC[C@@H]2O[C@@H](CC(=O)NCc3ccc4c(c3)OCO4)CC[C@H]21	none (no result: TRPM1 prom inh, EBV LMP1 NFkB, HIF-2a inh, Peg3 promoter, Shn3 3UTR inh)
NC(=O)c1ccccc1N/C=C/C(=O)c1cccs1	EBV LMP1 NFkB 53 (no result: PAX8 reporter)
C[C@H](CO)N1C[C@H](C)[C@H](CN(C)S(=O)(=O)c2ccc(F)cc2)Oc2c(NC(=O)NC3CCCCC3)cccc2C1=O	PAX8 reporter 62.0 (no result: TRPM1 prom inh, EBV LMP1 NFkB, HIF-2a inh, Peg3 promoter, Shn3 3UTR inh)
COCc1cc(=O)n2[nH]cc(-c3ccccc3)c2n1	none
CN(C)C(=O)C[C@@H]1C[C@H]2c3cc(NC(=O)C4CCOCC4)ccc3O[C@H]2[C@@H](CO)O1	none (no result: TRPM1 prom inh, EBV LMP1 NFkB, HIF-2a inh, Peg3 promoter, Shn3 3UTR inh)
CNS(=O)(=O)c1cccc(C(=O)OCC(=O)c2ccc3c(c2)OCCO3)c1	EBV LMP1 NFkB 43.2
CN(Cc1ccc(OCC(O)CN2CCCCC2)cc1)Cc1ccnc2ccccc12 (centres undefined)	Shn3 3UTR inh 87
CC(C)NC(=O)N(C)C[C@@H]1Oc2ccc(NC(=O)C3CC3)cc2C(=O)N([C@@H](C)CO)C[C@@H]1C	none (no result: TRPM1 prom inh, EBV LMP1 NFkB, HIF-2a inh, Peg3 promoter, Shn3 3UTR inh)
COc1cc(NC(=O)c2ccc([N+](=O)[O-])o2)ccc1NC(=O)c1cccs1	TRPM1 prom inh 87, Peg3 promoter 59
C[C@@H]1CCCCO[C@H](CN(C)C(=O)Nc2ccc(C(F)(F)F)cc2)[C@H](C)CN([C@@H](C)CO)C(=O)c2cc(NS(=O)(=O)c3ccc(Cl)cc3)ccc2O1	PAX8 reporter 88.6 (no result: TRPM1 prom inh, EBV LMP1 NFkB, HIF-2a inh, Peg3 promoter, Shn3 3UTR inh)
Cc1cc(C)cc(OCC(=O)Nc2ccc(N3CCCCC3)cc2)c1	none
C[C@@H]1CN([C@@H](C)CO)C(=O)c2cc(NS(=O)(=O)c3cn(C)cn3)ccc2O[C@@H](C)CCCCO[C@@H]1CN(C)S(=O)(=O)c1ccccc1	none (no result: TRPM1 prom inh, EBV LMP1 NFkB, HIF-2a inh, Peg3 promoter, Shn3 3UTR inh)
N#Cc1ccc(C(=O)Nc2nc3ccccc3[nH]2)cc1	none
Cc1ccc(S(=O)(=O)Nc2ccc3c(c2)C(=O)N([C@@H](C)CO)C[C@@H](C)[C@@H](CN(C)Cc2ccc4c(c2)OCO4)OCCCC[C@H](C)O3)cc1	PAX8 reporter 72 (no result: TRPM1 prom inh, EBV LMP1 NFkB, HIF-2a inh, Peg3 promoter, Shn3 3UTR inh)
Cc1ccc(-c2c[n+]3c(n2-c2ccccc2)CCC3)cc1	Shn3 3UTR inh 90.6
O=C(C[C@H]1CC[C@H](NC(=O)Nc2ccccc2)[C@H](CO)O1)NCc1cccc(F)c1	none (no result: TRPM1 prom inh, EBV LMP1 NFkB, HIF-2a inh, Peg3 promoter, Shn3 3UTR inh)
O=C(Nc1ccccn1)NC1CCS(=O)(=O)C1 (centres undefined)	none
CCOc1ccc2nc(SC3CC(=O)N(c4ccc(C)cc4)C3=O)sc2c1 (centres undefined)	Peg3 promoter 89, Shn3 3UTR inh 96 (no result: PAX8 reporter)
OCCN1CCN(CCCN2c3ccccc3Sc3ccc(C(F)(F)F)cc32)CC1	Peg3 promoter 61
Cc1ccc2nc(NC(=O)CCCc3nc4ccccc4s3)sc2c1	none (no result: PAX8 reporter)
COc1cc(NC(=O)c2cccs2)ccc1NC(=O)Cc1ccccc1	none (no result: PAX8 reporter)
COc1ccc2[nH]c(C)c(CCN(Cc3cccs3)C(=S)Nc3ccc(F)cc3)c2c1	Shn3 3UTR inh 86 (no result: PAX8 reporter)
COCC(=O)NCCc1nc2ccccc2[nH]1	none (no result: TRPM1 prom inh, PAX8 reporter)
Cc1ccc(CN2C(=O)CCC2C(=O)NCCCN2CCOCC2)cc1 (centres undefined)	none (no result: PAX8 reporter)
